Test results as given in PubChem BioAssay AID1159580 (chemical genetic matrix, 2015).
Screen size: about 5,500 compounds; about 2,000 (36%) were called active. Roughly 18% stayed inconclusive and do not appear here. No stated cut-off is given here; in the data, active means normalized growth mostly below about 0.91 (no sharp cut-off); inconclusive means no clear call, values can overlap the other calls; inactive means mostly above about 0.92. The list shows a part of the results.

Assay: chemical genetic growth profiling, strain panel (AID 1159580);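 further: tested at 20 µM; growth read once vehicle control cultures reached saturation at 30 °C; 1 = growth at the plate median or of vehicle wells; lower values mean less growth of the strain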
Conditions: S. cerevisiae deletion strains, growth OD
[1] = locus YDL101C, strain DUN1, hits give low values
[2] = locus YHR030C, strain SLT2, hits give low values

Measured: normalized growth

Cc1ccc2nc(-c3ccc4c(c3)OCCO4)cn2c1
inactive: locus YAR019C, strain CDC15, hits give low values 0.981 | locus YBL105C, strain PKC1, hits give low values 0.98 | locus YBR135W, strain CKS1, hits give low values 0.984 | locus YBR136W, strain MEC1, hits give low values 0.983 | locus YBR160W, strain CDC28, hits give low values 0.978 | locus YDL017W, strain CDC7, hits give low values 0.985 | locus YDL028C, strain MPS1, hits give low values 0.984 | [1] 0.988 | locus YDL108W, strain KIN28, hits give low values 0.982 | locus YDL132W, strain cdc53, hits give low values 0.982 | locus YDL214C, strain PRR2, hits give low values 0.958 | locus YDR052C, strain DBF4, hits give low values 0.988 | locus YDR054C, strain cdc34, hits give low values 0.97 | locus YDR226W, strain ADK1, hits give low values 0.99 | locus YDR477W, strain SNF1, hits give low values 0.967 | locus YER123W, strain YCK3, hits give low values 0.941 | locus YER133W, strain GLC7, hits give low values 0.966 | locus YFL009W, strain cdc4, hits give low values 0.981 | locus YFL029C, strain CAK1, hits give low values 0.974 | locus YFR003C, strain YPI1, hits give low values 0.983 | locus YFR019W, strain FAB1, hits give low values 0.963 | locus YFR028C, strain CDC14, hits give low values 0.976 | locus YGR040W, strain KSS1, hits give low values 0.953 | locus YGR052W, strain FMP48, hits give low values 1.04 | locus YGR092W, strain DBF2, hits give low values 0.929 | [2] 0.986 | locus YHR079C, strain IRE1, hits give low values 0.966 | locus YHR082C, strain KSP1, hits give low values 1.01 | locus YHR205W, strain SCH9, hits give low values 0.956 | locus YIL147C, strain SLN1, hits give low values 0.983 | locus YJL095W, strain BCK1, hits give low values 0.984 | locus YJL128C, strain PBS2, hits give low values 0.969 | locus YJL157C, strain FAR1, hits give low values 0.944 | locus YJR016C, strain ILV3, hits give low values 0.983 | locus YJR066W, strain TOR1 (second series), hits give low values 0.911 | locus YJR066W, strain TOR1, hits give low values 1 | locus YKL048C, strain ELM1, hits give low values 0.959 | locus YKL067W, strain YNK1, hits give low values 0.967 | locus YKL101W, strain HSL1, hits give low values 0.951 | locus YKL193C, strain SDS22, hits give low values 0.983 | locus YKL203C, strain TOR2, hits give low values 1.01 | locus YLR113W, strain HOG1, hits give low values 0.899 | locus YLR133W, strain CKI1, hits give low values 0.956 | locus YLR403W, strain SFP1, hits give low values 0.947 | locus YML070W, strain DAK1, hits give low values 0.938 | locus YMR001C, strain CDC5, hits give low values 0.987 | locus YMR205C, strain PFK2 (second series), hits give low values 0.97 | locus YMR277W, strain FCP1, hits give low values 0.982 | locus YNL006W, strain LST8, hits give low values 0.989 | locus YNL020C, strain ARK1, hits give low values 0.961 | locus YNL161W, strain CBK1, hits give low values 0.974 | locus YNL183C, strain NPR1, hits give low values 0.996 | locus YNL207W, strain RIO2, hits give low values 0.978 | locus YNL222W, strain SSU72, hits give low values 0.979 | locus YNL307C, strain MCK1 (second series), hits give low values 0.94 | locus YOL078W, strain AVO1, hits give low values 0.98 | locus YOL136C, strain PFK27, hits give low values 0.929 | locus YOR061W, strain CKA2, hits give low values 0.966 | locus YOR119C, strain RIO1, hits give low values 0.997 | locus YOR231W, strain MKK1, hits give low values 0.932 | locus YOR329C, strain SCD5, hits give low values 0.985 | locus YPL031C, strain PHO85, hits give low values 0.958 | locus YPL153C, strain RAD53, hits give low values 0.947 | locus YPL204W, strain HRR25, hits give low values 0.935 | locus YPL209C, strain IPL1, hits give low values 0.978 | locus YPL256C, strain CLN2, hits give low values 0.923 | locus YPR025C, strain CCL1, hits give low values 0.981 | locus YPR106W, strain ISR1, hits give low values 0.973 | locus YPR111W, strain DBF20, hits give low values 0.965 | strain NNK1, hits give low values 0.975 | strain TSCII, hits give low values 0.986

COC(=O)C/C(N)=C(\C#N)C(=O)OC
inactive: locus YAL013W, strain DEP1, hits give low values 1 | locus YBR229C, strain ROT2, hits give low values 0.984 | locus YCL061C, strain MRC1, hits give low values 1.02 | [1] 1.03 | locus YDR150W, strain NUM1, hits give low values 1.01 | locus YEL061C, strain CIN8, hits give low values 0.994 | locus YGR078C, strain PAC10, hits give low values 1.05 | [2] 1.08 | locus YHR087W, strain rtc3, hits give low values 0.944 | locus YJL187C, strain SWE1, hits give low values 1.02 | locus YJR043C, strain POL32, hits give low values 1.02 | locus YJR075W, strain HOC1, hits give low values 1.01 | locus YKL190W, strain CNB1, hits give low values 0.986 | locus YLR039C, strain RIC1, hits give low values 0.993 | locus YLR058C, strain SHM2 (second series), hits give low values 0.983 | locus YLR085C, strain ARP6, hits give low values 0.995 | locus YLR262C, strain YPT6, hits give low values 0.982 | locus YML094W, strain GIM5, hits give low values 0.982 | locus YMR219W, strain ESC1, hits give low values 0.982 | locus YMR263W, strain SAP30, hits give low values 1.02 | locus YNL153C, strain GIM3, hits give low values 1.04 | locus YNL298W, strain CLA4 (second series), hits give low values 0.999 | locus YNL322C, strain KRE1, hits give low values 1.01 | locus YNR030W, strain Alg12, hits give low values 1.03 | locus YPL055C, strain LGE1, hits give low values 0.975 | locus YPL241C, strain CIN2, hits give low values 1.01 | locus YPR135W, strain CTF4, hits give low values 1.08
